Laboratory results as given in PubChem BioAssay AID602252 (Broad Institute, 2012).
Among all 300,000 compounds or so, about 2,700 (0.9%) were called active. The sample holds actives, similar compounds and a random draw of the others, so the mix is not that of the screen.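 The calls were made as follows: active = mean inhibition of at least 30% with at least half of replicates also reaching 30%; inconclusive = no clear call, values can overlap the other calls; inactive = the rest.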

target: Golgi-associated PDZ and coiled-coil motif-containing protein (Homo sapiens) (UniProt Q9HD26); assay: blockade of CAL PDZ-reporter peptide interaction – biochemical, fluorescence polarization, untagged CAL PDZ, HTS, primary screen (AID 602252); conditions: purified CAL PDZ, TMR-peptide fluorescence polarization, 1 h; at 24.9 µM; active compounds read high;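 also: 0% = DMSO neutral control and 100% = excess unlabeled competitor peptide PRC23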

| SMILES | inhibition |
| --- | --- |
| Cc1ccc(-n2c(O)c(C=NCC3CCCO3)c(=O)[nH]c2=O)c(C)c1 (stereo not given) | 62.7% (active) |
| CC(=NCC1CCCO1)c1c(O)n(-c2ccccc2)c(=O)[nH]c1=O (stereo not given) | -0.888% (inactive) |
| Cc1cc(C=C2C(=O)NC(=O)NC2=O)c(C)n1-c1ccncc1 | 49.2% (active) |
| CC1C(=O)OC2CCN3CC=C(COC(=O)C(C)(O)C1(C)O)C23 (stereo not given) | 56.3% (active) |
| COc1ccccc1-n1c(O)c(C=NC2CC2)c(=O)[nH]c1=O | -5.85% (inactive) |
| Cc1ccc(-n2c(C)cc(/C=C3\C(=O)NC(=O)N(C)C3=O)c2C)cc1C | 0.186% (inactive) |
| CCOC(=O)C1(c2ccccc2)CCN(CC(O)c2ccc(NC(C)=O)cc2)CC1 (stereo not given) | -0.121% (inactive) |
| CC12CCC(O)CC1CCC1C2CCC2(C)C(C(=O)CC(O)C(F)(F)F)CCC12 (stereo not given) | -6.37% (inactive) |
| CC=C(C)C(=O)OC1CCN2CC=C(COC(=O)C(O)(C(C)OC)C(C)(C)O)C12 (stereo not given) | -2.7% (inactive) |
| CCC(C)(O)C(=O)OC1C(=O)OC2CC3C(C)=CC(=O)C(O)C3(C)C3C4(O)OCC23C1C(C)C4O (stereo not given) | -3% (inactive) |
| Cc1ccnc(-n2c(C)cc(/C=C3\C(=O)NC(=S)N(C)C3=O)c2C)c1 | -1.9% (inactive) |
| CC(=O)OC1C2(CC3N4C(=O)C5(CO)SSC4(CC31O)C(=O)N5C)OC(C)C(C)(C)C2=O (stereo not given) | 1.68% (inactive) |
| CCOC(=O)CC(SP1(=S)OCC2(CCCCO2)C(C2CCCCO2)O1)C(=O)OCC (stereo not given) | 0.015% (inactive) |
| O=C(c1ccccc1)C(O)(CN1CCCCC1)c1ccccc1 (stereo not given) | -5.06% (inactive) |
| COC1C(O)C(C)OC(OC2CCC3(C=O)C(CCC4C3CCC3(C)C(C5=CC(=O)OC5)CCC43O)C2)C1O (stereo not given) | -0.006% (inactive) |
